This is part of a sample that, as a whole, favours compounds with a hit. Of some 83,000 tested, about 20% had one in any assay.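 96-well plates, one dose, 48 hours. Percent growth reported; active if below 10.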 Values without a mark were called inactive. Calls of active or inactive are those of the source.

Growth data for 40 compounds are collected here from PubChem BioAssay (NCI).

The test system of the test is HL-60(TB) leukemia. Kind of test: NCI-60 one-dose screen, 48 h (100 = growth as untreated, 0 = no growth, -100 = all killed). As to conditions: 10 µM unless noted.
With `COC(=O)[C@H](CCCCNC(=O)OCc1ccccc1)NC(=O)[C@@H](NC(=O)Nc1cc(C(F)(F)F)cc(C(F)(F)F)c1)C(C)C`, the growth was -9.21% [100 µM] (active). The same measure for `COc1ccc(-c2cn3c(ccc4ccccc43)n2)cc1`: 109%; for `O=C(/C(=C/c1cccc([N+](=O)[O-])c1)c1ccccc1)c1ccccc1`: 10.6%; for `COc1ccc(Cl)cc1Nc1nc(C(F)(F)F)ccc1C(=O)N/N=C/c1c(Cl)cccc1Cl`: 48.4%. With `CN1CCN(/C=C2\CC(C(=O)NCc3ccc(Cl)cc3Cl)NC2=O)CC1` (stereo not given), the growth is 103%. The same measure for `c1cc2nc(-c3cn[nH]c3)c3c(c2cc1-c1cn[nH]c1)C1CCC3C1` (stereo not given): 84.3%; for `CCCCN=C(N)c1ccc(OCCSCCOc2ccc(C(N)=NCCCC)cc2)cc1`: 38.8%.

As to `COc1cc(/C=C2\C(=O)N(CCCOc3cc(O)c4c(=O)cc(-c5ccccc5)oc4c3)c3ccccc32)cc(OC)c1O`, the growth was 47.2%. With `N#Cc1cccc(C2C3=C(COC3=O)N(CCO)c3cc4c(cc32)OCO4)c1` (stereo not given), the growth is -32.1% (active). The same measure for `COc1ccc(-c2nn(-c3ccc(NC(=O)Nc4ccc(Cl)c(Cl)c4)cc3)cc2-c2ccncc2)cc1Cl`: 5.24% (active); for `COC(=O)[C@@H](OC)[C@@H]1Cc2cc3cc(OC4CC(OC5CC(O)C(O)C(C)O5)C(O)C(C)O4)c(C)c(O)c3c(O)c2C(=O)[C@H]1OC1CC(OC2CC(OC3CC(C)(O)C(O)C(C)O3)C(O)C(C)O2)C(O)C(C)O1` (stereo not given in full): -33.5% (active); for `Nc1ncc(-c2cnn(C3CCNCC3)c2)cc1-c1nc2ccccc2o1`: -55.5% (active). Take `COc1ccc(/C=C2\CCCC3=C2N=C2SC=NN2C3c2ccc(OC)c(OC)c2)cc1OC` (stereo not given): the growth is 15%.

In the case of `c1ccc(-c2nnc(-c3c[nH]c4ncccc34)s2)cc1`, the growth was 98.4%. With `COc1ccc(NC(=O)c2ccc(/C=C/C(=O)c3ncc[nH]3)cc2)cc1` the figure was 33.6%; with `C=CC(=O)Nc1ccc(Oc2nccc(Nc3nnc(-c4ccc(C)cc4)s3)n2)cc1`, 41.6%; with `CCCOC(=O)N[C@H]1CCc2c(Cl)c(OC)c(OC)c(OC)c2-c2ccc(SC)c(=O)cc21`, -36% (active). In the case of `O=C(Cc1ccc(Nc2ccnc(C(F)(F)F)c2)cc1)N/N=C/c1ccccc1O`, the growth was 69.1%. With `O=S(=O)(NCCNc1cc(-c2cn(-c3ccccc3)nc2-c2ccccc2)ccn1)c1cccc2ccccc12` the figure was 36.4%; with `OC(Cc1cc(CC(O)(C(F)(F)F)C(F)(F)F)nc(CC(O)(C(F)(F)F)C(F)(F)F)c1)(C(F)(F)F)C(F)(F)F`, -24.5% (active); with `Cc1nnc(-c2cc3c(ccc4ccccc43)oc2=O)c2cn(-c3ccc(Cl)cc3)nc12`, 84.4%. As to `COc1cc2c(cc1OCCCCCCN1CCN(c3ncnc4ccccc34)CC1)N=CC1CCCN1C2=O` (stereo not given), the growth is -43.3% (active). The same measure for `COc1ccc(Cn2cc3c(c2-c2cc(OC)c(OC)c(OC)c2)CCc2cnoc2-3)cc1`: 0.149% (active). Take `NC(=O)N1CCOCC1`: the growth is 93.5%. Consider `Cc1ccc(C2NC(=S)N3C(c4ccc(C)cc4)NC(=S)N23)cc1` (stereo not given), for which the growth is -23.9% (active).

For the compound `COc1ccc(-n2ncc3c4nc(OC)c(S(=O)(=O)c5ccccc5)cc4ccc32)cc1`, the growth is 107%. With `COc1cc2c(cc1-c1c(C)noc1C)ncc1nc(CN3CCOCC3)n([C@H](C)COC(F)F)c12` the figure was 21.7%; with `O=C(Nc1ccc2c(c1)-c1ccccc1C2)C1CC(=O)N(c2ccc3c(c2)OCO3)C1` (stereo not given), 112% [50 µM]; with `CC(=O)C(/C=N/C(N)=O)=C(/C)O`, 104%. The same measure for `COc1cc2c(cc1-c1c(C)noc1C)ncc1nc(C3CCOCC3)n(C3CCC(OC(F)F)CC3)c12` (stereo not given): 7.23% (active). With `O=C(/C=C\c1ccco1)/C=C/c1ccco1` the figure was 106%. On to `CCn1c2ccc(O)cc2c2c(C)c3c[n+](C)ccc3c(C)c21`, for which the growth was 95.5%.

As for `Cc1cc(-c2noc(C(F)(F)F)n2)ccc1N1CCN(c2cc(C(=O)N(C)C)no2)CC1`, the growth was 49.7%. With `CC1=CCC[C@@H]2C1(C)CC[C@H](C)[C@@]2(C)CC1=CC(=O)C(SC(C)(C)C)=CC1=O` (stereo not given in full) the figure was 56.4%; with `O=C(O)c1ccc2c3c(ncnc13)-c1ccccc1C2=O`, 85.1%; with `CCN1CCN(c2nc(C)cc(N(CCNc3ccnc4cc(Cl)ccc34)Cc3ccc4c(c3)OCO4)n2)CC1`, -57.7% (active). The same measure for `COC(=O)[C@H](C)NC(=O)[C@@H](OC)[C@@H]1Cc2cc3cc(OC4CC(OC5CC(O)C(O)C(C)O5)C(O)C(C)O4)c(C)c(O)c3c(O)c2C(=O)[C@H]1OC1CC(OC2CC(OC3CC(C)(O)C(O)C(C)O3)C(O)C(C)O2)C(O)C(C)O1` (stereo not given in full): 20.8%; for `O=C(Nc1ccc(-n2ccc3c(NC(=O)c4ccccc4)ncnc32)cc1)c1cccc(C(F)(F)F)c1`: 43.9%.

In the case of `CCCCCc1c(C)[nH]c(/C=C2\N=C(c3ccc[nH]3)C=C2OCc2ccccc2)c1C`, the growth is -47.5% [100 µM] (active). As to `CC1OC(Oc2c(-c3ccc(O)c(O)c3)oc3cc(O)cc(O)c3c2=O)C(O)C(O)C1O` (stereo not given), the growth is 106%.
